# Reference: the supplement of paper PMC12632987
# T1: USP38, Q8NB14
# T1 chain: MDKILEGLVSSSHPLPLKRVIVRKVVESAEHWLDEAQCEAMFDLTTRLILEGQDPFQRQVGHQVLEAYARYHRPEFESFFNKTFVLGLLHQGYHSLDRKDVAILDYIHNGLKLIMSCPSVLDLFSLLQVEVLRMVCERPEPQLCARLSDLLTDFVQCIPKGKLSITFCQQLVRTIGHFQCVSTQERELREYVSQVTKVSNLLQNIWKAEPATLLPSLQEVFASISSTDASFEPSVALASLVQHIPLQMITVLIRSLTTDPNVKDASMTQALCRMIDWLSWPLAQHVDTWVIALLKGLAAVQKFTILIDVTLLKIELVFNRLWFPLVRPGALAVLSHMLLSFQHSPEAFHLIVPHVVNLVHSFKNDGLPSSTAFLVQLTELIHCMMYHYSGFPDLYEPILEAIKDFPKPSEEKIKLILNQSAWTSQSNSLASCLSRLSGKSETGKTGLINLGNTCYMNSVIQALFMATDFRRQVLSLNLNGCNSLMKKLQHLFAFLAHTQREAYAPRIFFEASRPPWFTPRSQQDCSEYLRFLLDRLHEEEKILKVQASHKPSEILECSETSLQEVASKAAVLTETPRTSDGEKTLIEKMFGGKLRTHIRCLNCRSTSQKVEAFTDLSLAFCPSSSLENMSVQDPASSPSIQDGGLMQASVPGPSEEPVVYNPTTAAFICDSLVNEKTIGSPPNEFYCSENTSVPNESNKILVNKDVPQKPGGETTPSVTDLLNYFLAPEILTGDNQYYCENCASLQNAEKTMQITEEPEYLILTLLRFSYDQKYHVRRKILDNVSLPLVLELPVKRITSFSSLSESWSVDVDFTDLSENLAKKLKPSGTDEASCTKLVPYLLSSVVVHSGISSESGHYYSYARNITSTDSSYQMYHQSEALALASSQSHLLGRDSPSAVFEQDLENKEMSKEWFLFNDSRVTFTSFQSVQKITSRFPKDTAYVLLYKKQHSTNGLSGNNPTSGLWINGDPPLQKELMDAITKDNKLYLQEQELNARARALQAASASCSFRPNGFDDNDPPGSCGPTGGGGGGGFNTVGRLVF
# Molecular target: T1, USP38, Q8NB14
# Experiment: median log2 fold change of GCK-ALFA target abundance (FLAG IP / Myc IP barcode read proportion) (log2 ratio); each designed protein is fused to an ALFA-tag nanobody in HEK293 cells to bring the named protein to FLAG-tagged glucokinase (GCK); Myc marks an untargeted standard; higher = target protein stabilised (more abundant)
# Details: target protein: 3xFLAG-MCP-GCK-ALFA reporter; HEK293 landing pad (RPLP)
# Outline: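 An ALFA-nanobody-fused binder library was recombined into HEK293 landing-pad cells and induced with 2 μg mL^−1 doxycycline. Cells were transfected with a plasmid expressing a FLAG-tagged target and a Myc-tagged standard. After 48 h, lysates underwent anti-FLAG and anti-Myc immunoprecipitation, and circular RNA barcodes were reverse transcribed, amplified and sequenced. Target abundance is the per-binder median log2 ratio of FLAG to Myc barcode read proportions. Barcodes needed ≥10^−7 proportion in both replicates, binders ≥3 barcodes per replicate, and a 10^−6 pseudocount was added; the two replicates were pooled.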
row,Binder,median log2 fold change
1,usp_38_diff_out_16_13_187 (protein) SELEKLLKKLEELTKKAEEKKKELEKLIKEGAPKEEIREKLEELRELLIEAAGTILEIRNLMVEKANEEQRKKAREKLKEAEEKLNEAINLYVEKELELA,-0.622
2,usp_38_diff_out_16_25_188 (protein) NVEALLEAHHHLGLAAGYIVLAKEHKDSEKAREYLEKAIEHLEEALRILEEELNIDEETAEEIRKLIEKAKKLLKEGAPVEEIIKLLEEAIDLMAKALAE,0.00197
3,usp_38_diff_out_16_25_189 (protein) SVEALLKAHEELGEAAGYIVQARENKDKPEARELLKKAIESLEKALEILEKELKIDEKVAKEIREKIERARKLLEEGKPVEEVIKELEEALDLAIEALAK,0.371
4,usp_38_diff_out_16_25_190 (protein) NVEALLRAHDELGRAAGYIVLAREHADSPEVKELLREAIESLERALRIAEEELHIPEEVAEKVKKLIEEAKKLLEEGADPEEVIKKLEEALDLLAEALAE,0.107
5,usp_38_diff_out_16_25_191 (protein) SVEALLRAHDKLGEAAGYILQAKEKKDSEEARKLLEKAVKALEEALKILVEELKIDPKDAEEIEKLIKEAKKLLKEGAPVEEVIKVLEKAVDAAAKALAK,0.0845
6,usp_38_diff_out_16_25_192 (protein) SVEALLRAHDLLGEAAGYILEAKEHKDSPKARELLEKAIKSLEEALRVMKEELKIDEEKAEEIEKLIKEAKKLLKEGAPVEEVIKVLEEAVDKAADALAE,0.243
7,usp_38_diff_out_16_25_193 (protein) NVEALLRAHDALGRAAGYVVRARELGESPEARELLREAIRALREALRILREELRIPEEVARRIEEAIERAERLLEAGEPVEEVIEALEEAIDLAAAALAA,0.174
8,usp_38_diff_out_16_25_194 (protein) EVEALLKAHDEIGWAAGKLLEAKESKDPEEQKKLLEEALKHLEKALKILKEELKIDEETLKKIEELIKKAKKLLKEGAPFEEVIKTLEEAIDLAVDALNK,0.00535
9,usp_38_diff_out_16_25_195 (protein) SVEALLRAHDLIGRAAGLVLRARESEDPEEQRRLLEEAIRHLEEALELLKEELKIDEETAEKIEKLIEEARRLLEEGAPFEEVIKVLEEAIDLAVDALAK,0.188
10,usp_38_diff_out_16_25_196 (protein) EVEALLRAHDEIGRAAGLVLRAREEEDPERQRELLREALEHLRRALEILREELRVDEETARELEELIERAERLLEEGAPAEEVIAVIEEAIDLAVDALAE,0.215
11,usp_38_diff_out_16_25_197 (protein) SVEALLEAHDLIGRAAGYVLRARESEDPEEQRKLLREALEHLEEALKLLEEKLKIDPEKAKEIKKLIEEAKKLLEEGAPIEEVIAVVEKAIDLAVDALNE,0.179
12,usp_38_diff_out_16_25_199 (protein) NVEALLKAHDELGKAAGYILEAREHLDSPEVKELLEKAIEHLEEALKIMKEELKIPQETAKKIQELIEKAKKLLEEGADPEEVIKALEEAIDAAADALAS,0.324
13,usp_38_diff_out_16_25_200 (protein) SVEALLEAHDHLGEAAGHILRAKESKDEEEKKKLLEEAIKHLEKALKIMKEKLKIPEEVAEEIEKKIERAKKLLEEGAPFEEVIKELEEAIDLAAKALAA,0.457
14,usp_38_diff_out_16_25_201 (protein) EVEALLEAHDHLGDAAGYVLRAKESEDEEERKRLLREALESLRRALDILRERLHIPEEEAERIEALIEEAERLLEEGAPFEEVIAVVEEAIDLAAEALAR,0.237
15,usp_38_diff_out_16_25_202 (protein) EVEALLRAHDELGEAAGYILRARESEDEEERKKLLREALESLEKALDIMKKELKIPEEVAKKIQELIDEAKEKLEAGAPFEEVIKLLEEAIDLAAEALAA,0.316
16,usp_38_diff_out_16_37_203 (protein) SAAEVEALMARLREAVERARELIERARRAIEEGADEAEIERLLEEATRALEEAGRALAEILLLDPARYPEARALYDETAARFGEVVAEARDARRERRARA,-0.344

row,Binder,median log2 fold change
1,usp_38_diff_out_16_37_204 (protein) GEELLKEYKEFVEKVIKEAKKLAEEAKKLAKAGADLAEIRAIQEKLNELLDELVERTTEVLEKVPEHAEEILEEYDKAATEIAKAGAEIRAELRKAKAAA,-0.535
2,usp_38_diff_out_16_37_205 (protein) GEELLEEFRRFMEEAEREARRLAEEARELAEKGADIEEIERVLEELERLLDEVVERTTEVLEAVPEHADEILAEYDRAATTLAEAGKEIREKLREAKEKE,-0.436
3,usp_38_diff_out_16_37_206 (protein) AEKLLAEFKAFVEEIIERARRLAEEARRLAEEGAPIEEIERVLRELEELLDELVERTTEVLEKVPEHADEILAEYDRAATEIAEAGAEIRKALRERKEKE,-0.0578
4,usp_38_diff_out_16_37_207 (protein) GEEKLKEFKKFMEEAMKKAKKLAEEAKKLAKEGKDKKEIEKLQKELDKLLDEVNEKTTEVLEEVPEKADEILAEYDKAATTIAEAGATIRAELRKARAAE,0.0801
5,usp_38_diff_out_16_37_208 (protein) AEAKLAEFAAFMERAIEEARRLAEEARRLAEEGAPVEEIERLLEELRRLLDEVVERTTEVLEEVPEHADEILALYDRAATEIAEAGQEIREELRRRREEE,-0.00395
6,usp_38_diff_out_16_37_209 (protein) AEKVLEEFKKFMEEAIKRAEEIGRRARELEEEGADLEELERLLEELERLLDEAVKRLTEALEKVPEKIEELFAIYDEFADAAARAGAIIREAIRRARERA,0.0185
7,usp_38_diff_out_16_37_210 (protein) GEEVLKEFKEFMEKAIEEAKKLAEEAKKLAKEGADIEELKKLKEELEKLIDEAVEKTTEALEKVPEKIEEIFAEFDKFADEAAKAGKEIDKAIKEAKKKK,-0.522
8,usp_38_diff_out_16_37_211 (protein) MEEEIEKARKEMEEHLEKALELAERALKLVEEGASEAEIEKAMQEATDALLKAGRAAAELIHLDPSLEDEVVARYDEVATRVAALLREVQEALRARRAAE,0.0682
9,usp_38_diff_out_17_125_212 (protein) MFEELKKKIEELLEEARRLVEEAERALAAGAPTAEVRRLLDQAADALGQLAVELRKLREESKDKAQAAKVIKEATKEANELIDRLTELETRVFLREAEAA,-1.04
10,usp_38_diff_out_17_125_213 (protein) AEAALIAEIEALLAEATAKVKEAEALLKAGAPTEEVLKALDAARDALGALAVALERLRRESADRAQAAAVIKAATAEADKLIDRLTELETEAFLRQAEEA,0.41
11,usp_38_diff_out_17_125_214 (protein) DFEELVKKIEELLAEAEKLVKEAKKLLEEGAPPAEVRAALDKARDALGALAKALRELRRTSKDKAQAAKVIKEANEKADKLIDELTKLETEVFLREADAA,-0.149
12,usp_38_diff_out_17_125_215 (protein) SDEELKKEIEKKLKEAEELLKEAEKALEAGAPAEEVEKLLDAAADALGQLAVLLRELREKSKDKAQAAKFIKKATEEANKLIDRYTELAERNFLRVAEEQ,-0.432
13,usp_38_diff_out_17_125_216 (protein) SDEELKEKAEELLKKAEELLKEAEKLLEEGAPAEEVEKKLDEAADALGQLAVTLRELREKSEDKAQAAKFIKELTKKANELIDRYTELATANFQRVADAQ,-0.484
14,usp_38_diff_out_17_125_217 (protein) SSEELKEEIEKALKEAEELLKKAKELLEAGAPFEEIMAALDKAADALGKLAVLLRKLREESEDPAQAAKFIKEATKRADELIDEYTKLATEAFQREADAA,-0.0349
15,usp_38_diff_out_17_125_218 (protein) SDEELKKEIERLLEEAERLLEEAEKALEEGAPFEEIRKLLDEAADALGQAAVKLRELREKSEDPAQAAKFIKEATERANELIDRYTELATRAFLREAEAA,0.0443
16,usp_38_diff_out_17_125_219 (protein) SDADLEAEAKALLAEAKALLKEAEKLLKEGAPFEEIRKKLDAAADKLGQLAVTLQQLRDKSKDKAQAAKFIKEMTAEANKLIDEYTKLATEAFLREAEEA,-0.0439
